According to the supplement of paper PMC4894684:
Structures can show the parent of a compound that is named as a salt. ± gives the standard deviation of the averaged measurements.

tested on: Toxoplasma gondii RH (in HFF); assay: parasite growth relative to the screen mean (all compounds = 100%); higher = less inhibition of parasite growth; conditions: 5 µM; 72 h; oxygen 21 %
Summary of the method: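 RH β-Gal–GFP Toxoplasma at MOI 1:5 was used to infect confluent human foreskin fibroblasts in 96-well plates within 2 h of pin-transferring compounds to 5 µM final. After 72 h at 21% O2, parasite number was determined by CPRG β-Gal assay against standard curves on the same plate. Growth is relative to the screen mean and averaged over two screens, with all compounds = 100%.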

SMILES	parasite growth [%]
CN(Cc1ccccc1)C(=O)[C@H](Cc1ccc2ccccc2c1)NC(=O)[C@@H]1C[C@@H](O)CN1C(=O)c1cn(C)c2ccccc12	138 ± 4.8
O=C1NC(c2cccc([N+](=O)[O-])c2)=CCN1c1ccccc1O [Icilin]	128 ± 36
O=C1NC(=O)c2cc(Nc3ccccc3)c(Nc3ccccc3)cc21	176 ± 43
Cc1ccc2c(c1)C(=O)C1(O)CCN(c3ccccc3)C1=N2 (racemic) [(±)-Blebbistatin]	161 ± 15
NCCCCNCCCN [Spermidine trihydrochloride]	90.6 ± 7.8
c1cc2c(cc1C1CCCCC1)c1c3n2CCNC3CCC1 (centres undefined) [Tetrindole mesylate]	13.2 ± 2.2
O=C(O)CCC/C=C\C[C@@H]1CO[C@H](C(F)(F)F)O[C@@H]1c1ccccc1O	102 ± 25
Cc1ccc(=O)n(-c2ccccc2)c1 [Pirfenidone]	128 ± 11
N=C(N)NC(=O)Cc1c(Cl)cccc1Cl [Guanfacine hydrochloride]	162 ± 45
CN(C)CCCSc1ccccc1NC(=O)/C=C/c1ccccc1 [Cinanserin hydrochloride]	120 ± 9.6
COc1ccc2[nH]c([S+]([O-])Cc3ncc(C)c(OC)c3C)nc2c1 (centres undefined) [Omeprazole]	178 ± 7.3
CCN(CC)CCCCNc1ncc2cc(-c3c(Cl)cccc3Cl)c(NC(=O)NC(C)(C)C)nc2n1	< 0
CCOc1cc(CC(=O)N[C@@H](CC(C)C)c2ccccc2N2CCCCC2)ccc1C(=O)O [Repaglinide]	150 ± 13
O=C(Nc1ccncc1)c1cc([N+](=O)[O-])ccc1Cl	< 0
Cc1cc(F)c(Nc2ncnc3cc(OCc4ccccc4)ccc23)cc1O	11.2 ± 13
O=C(O)CCCc1ccccc1 [sodium 4-Phenylbutyrate]	64.6 ± 3.4
NC(C(=O)O)c1cc(O)cc(O)c1 (racemic)	142 ± 15
N=C(N)SCCc1ccc(OCc2ccc([N+](=O)[O-])cc2)cc1 [KB-R7943 mesylate]	< 0
C[C@H](NC[C@H](O)CP(=O)(O)Cc1ccccc1)c1ccc(Cl)c(Cl)c1	108.5 ± 0.57
COc1cccc2c1C(=O)c1c(O)c3c(c(O)c1C2=O)C[C@@](O)(C(C)=O)C[C@@H]3O[C@H]1C[C@H](N)[C@H](O)[C@H](C)O1 [Daunorubicin hydrochloride]	< 0

SMILES	parasite growth [%]
CC1(C)NC(=O)N(c2ccc([N+](=O)[O-])c(C(F)(F)F)c2)C1=O [Nilutamide]	150 ± 36
Oc1ccc(-c2nc3cc(O)cc(Br)c3o2)cc1	134 ± 20
NS(=O)(=O)c1cccc2c1c([N+](=O)[O-])cc1nc(O)c(O)nc12	144 ± 9.6
COc1ccccc1N1CCN(CCN2C(=O)c3ccccc3C(C)(C)C2=O)CC1 [ARC 239 dihydrochloride]	108 ± 47
COc1ccc([C@H]2CNC(=O)C2)cc1OC1CCCC1 [(S)-(+)-Rolipram]	116 ± 30
CN(CCCN1c2ccccc2CCc2ccccc21)CC(=O)c1ccc(Cl)cc1 [Lofepramine]	185.3 ± 1.1
CN(C)[C@@H]1CCc2[nH]c3ccc(NC(=O)c4ccc(F)cc4)cc3c2C1	124 ± 19
Nc1nc2c(ncn2COCCO)c(=O)[nH]1 [Acyclovir]	124 ± 28
COC(=O)c1sccc1S(=O)(=O)Nc1ccc(Nc2ccccc2)cc1OC	64 ± 25
Nc1ncn([C@H]2C[C@H](O)[C@@H](CO)O2)c(=O)n1 [Decitabine]	119 ± 9.9
COc1cc(CNC(=O)CCCC/C=C/C(C)C)ccc1O [(E)-Capsaicin]	135 ± 14
FC(F)(F)c1cc(COC2CCCNC2c2ccccc2)cc(C(F)(F)F)c1 [L-733,060 hydrochloride]	29.6 ± 16
N#Cc1c(O)c2c(-c3ccc(-c4ccccc4O)cc3)csc2[nH]c1=O	131 ± 14
O=S(=O)(c1ccccc1)N(CC(F)(F)F)c1ccc(C(O)(C(F)(F)F)C(F)(F)F)cc1	132 ± 5.8
COc1cc(Br)c(S(=O)(=O)Nc2ccc(Cl)c(O[C@@H]3CCN(C)C3)c2)cc1OC	57.1 ± 16
Cc1ccc2c(=O)c3ccccc3n(CCCN)c2c1C	< 0
O=C(NCCCN1CCCCCC1)C(c1ccccc1)C1CCCCC1 (centres undefined)	83 ± 2.4
CC(C)CC(NC(=O)OCC1c2ccccc2-c2ccccc21)C(=O)O (centres undefined)	59.8 ± 23
CCOC(=O)c1c(C)[nH]c2ccc3c(c12)CN1CCc2cc(OC)ccc2C1O3 (centres undefined)	16.8 ± 6.5
